KCNH2 3.1 inh: inhibitors of human KCNH2 3.1 potassium channel isoform; U2OS KCNH2 3.1, thallium flux FluxOr; stronger effect = lower value; activity change, % (tested at about 1.8 µM); 340,000 compounds, 0.95% hits;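 active = maximum activity change below -70%; inconclusive = maximum activity change from -70% to -50%; inactive = maximum activity change above -50%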;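 note: thallium influx rate constant from kinetic fluorescence after stimulation buffer; % is set by controls: 0 for no effect and ±100 for the full control effect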
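Channel expression came from 3.1 mutant virus (1.77 x 10^8 /mL) applied to suspended U2OS cells for 4 h. Flux was tracked with FluxOr dye plus Red40 quencher, and kinetic rate constants normalized to controls.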
Menin-MLL TR inh: menin-MLL binding inhibition, Texas Red mutant peptide; O00255; AID 1768; 270,000 compounds, 0.23% hits; Menin + Texas Red MLL mutant peptide, fluorescence polarization; Potency, µM (top dose mostly 61.6 µM), for the others: top-dose FP activity change, negative = inhibition, most hits filed as inhibitors; active = well fitted inhibition curve with a large enough effect in the polarisation, with a control signal flat, not every such curve was filed as active; inconclusive = small, poorly fitted or top-dose-only effect, or effect the other way, or a change in a side signal; inactive = no such curve, though single readings can be large or run the other way; the % refers to the polarisation; note: potency is the fitted concentration of half-maximal effect; % of control where 0% means no effect
Target sequence (O00255 whole entry, looked up): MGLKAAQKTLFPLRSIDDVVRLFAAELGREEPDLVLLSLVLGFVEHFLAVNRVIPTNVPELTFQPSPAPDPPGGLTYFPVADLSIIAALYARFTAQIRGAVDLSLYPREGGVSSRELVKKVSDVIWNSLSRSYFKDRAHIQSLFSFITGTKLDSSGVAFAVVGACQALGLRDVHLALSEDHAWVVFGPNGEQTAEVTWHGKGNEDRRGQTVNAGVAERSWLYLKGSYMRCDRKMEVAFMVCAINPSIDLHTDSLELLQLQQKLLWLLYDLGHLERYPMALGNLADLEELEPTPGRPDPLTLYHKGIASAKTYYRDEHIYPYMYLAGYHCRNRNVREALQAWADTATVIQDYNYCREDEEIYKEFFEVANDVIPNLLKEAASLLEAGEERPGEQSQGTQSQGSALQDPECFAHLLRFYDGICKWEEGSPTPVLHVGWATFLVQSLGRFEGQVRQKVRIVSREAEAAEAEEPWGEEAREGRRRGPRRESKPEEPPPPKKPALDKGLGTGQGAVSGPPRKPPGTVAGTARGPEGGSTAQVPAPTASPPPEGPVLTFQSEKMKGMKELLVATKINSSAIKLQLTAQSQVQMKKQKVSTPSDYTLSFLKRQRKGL
hERG WT inh: KCNH2 (human, wildtype) channel inhibition; 340,000 compounds, 0.37% hits; AID 720551; U2OS, BacMam KCNH2, thallium flux FluxOr; stronger effect = lower value; activity change, % at 1.84 µM;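 active = maximum activity change below -70%; inconclusive = maximum activity change between -70% and -50%; inactive = maximum activity change above -50%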; note: % is set by controls: 0 for no effect and ±100 for the full control effect
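U2OS cells transduced with wild-type KCNH2 virus are loaded with FluxOr dye for 45 min, and thallium flux is measured in kinetic reads before and after stimulation buffer. Rate constants are normalized to DMSO controls.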
Menin-MLL FL inh: menin-MLL binding inhibition, fluorescein peptide | FP activity change, % at 61.4 µM | 290,000 tested, under 10 active | Fluorescence polarization, fluorescein-MLL peptide displacement from menin | AID 1766; active = well fitted curve in the direction sought with a large enough effect in the polarisation, not every such curve was filed as active; inconclusive = small, poorly fitted or top-dose-only effect, or effect the other way, or a change in a side signal; inactive = no such curve, though single readings can be large or run the other way; the % refers to the polarisation; note: % of control where 0% means no effect
MLL CXXC-DNA inh: inhibitors of human MLL CXXC domain-DNA interaction. Q03164. MLL-CXXC / FITC-HOXA9 DNA fluorescence polarization. 290,000 compounds, 0.037% hits. Potency, µM (top dose mostly 115 µM), for inactives: at the highest dose activity change, negative = inhibition, hits mostly inhibitors; active = well fitted inhibition curve with a large enough effect in the polarisation, with a control signal flat, not every such curve was filed as active; inconclusive = small, poorly fitted or top-dose-only effect, or effect the other way, or a change in a side signal; inactive = no such curve, though single readings can be large or run the other way; the % refers to the polarisation; note: potency is the fitted concentration of half-maximal effect
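Fluorescence polarization: 7 uM MLL-CXXC (stock) preincubated 5 min with compounds, then 50 nM fluorescein-HOX-A9 DNA (stock) added; 30 min ambient. Buffer 50 mM Tris-HCl pH 7.5, 50 mM NaCl, 1 mM DTT, 0.05% BSA.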
Numbers without * were called inactive; i = inactive; u = inconclusive; x = not tested or not shown; [ ] = another dose, or the depositor's remark. In the library only some 1.1% were active in any assay of this set; here they are far more common.

SMILES	KCNH2 3.1 inh	Menin-MLL TR inh	hERG WT inh	Menin-MLL FL inh	MLL CXXC-DNA inh
Cc1ccc(NC(=S)NCCc2c[nH]c3ccccc23)c(C)c1	-91*	x	22	-1	11%
Cc1cccc(NC(=O)CNC(=O)CSc2nnc(C(F)(F)F)n2C)c1C	-186*	x	-130*	x	x
CCOC(=O)/C(C#N)=C\c1ccc(N2CCN(C/C=C/c3ccccc3)CC2)cc1	-83*	-13%	-10	u	u
Cc1ccc(CNC(=O)CNC(=O)c2ccc(C(C)(C)C)cc2)n1C	15	x	-6	x	x
COc1cccc(C2c3[nH]c4ccccc4c3C[C@H]3C(=O)N(CCCOC(C)C)CC(=O)N23)c1 (stereo partly drawn)	-156*	18%	4	8	1%
Cc1c(NC(=O)COc2cccc(Cl)c2Cl)c(=O)n(-c2ccccc2)n1C	8	x	28	x	x
O=C(Nc1ccc(N2CCN(C(=O)c3ccc(Cl)cc3)CC2)cc1)c1ccc2c(c1)OCCO2	-79*	3%	1	2	-5%
CCN1C(=O)CC(Sc2ccccc2C(=O)O)C1=O (stereo not drawn)	-104*	3%	-19	6	2%
C/C(=N\NC(=O)CSc1nc2ccccc2o1)c1cccc(O)c1	-116*	x	5	2	-1%
Cc1ccc(S(=O)(=O)c2nnn3c2nc(NC2CCN(Cc4ccccc4)CC2)c2ccccc23)cc1C	-81*	13%	-13	0	43%
COC(=O)c1ccc(N2NC(=O)/C(=C/c3ccc(-c4ccc(Cl)c(C(=O)O)c4)o3)C2=O)cc1	10	u	-6	13	u
CCOC(=O)/C(=C/c1c(C)n(C)c2ccc([N+](=O)[O-])cc12)C(C)=O	4	-2%	i	-2	7%
CCCNC(=O)c1ccc(N2CCC3(CC2)CC(c2ccccc2)=NO3)c(NC(=O)c2ccccc2)c1	u	-11%	-40	4	2%
O=C(NNS(=O)(=O)c1ccc(Cl)cc1)c1cccs1	-8	11%	-4	3	-2%
CCN(CC(=O)NCc1cccs1)C(=O)c1cccc(S(=O)(=O)N2CCc3ccccc32)c1	-12	0%	5	-1	0%
COc1cccc(-c2cc(C(=O)N3CCc4ccccc4C3)[nH]n2)c1	9	u	-302*	5	16%
Cc1ccc(S(=O)(=O)N2CCN(CC(=O)Nc3ccc([N+](=O)[O-])cc3)CC2)cc1C	-92*	11%	-76*	-2	9%
CN(C)c1ncc(CN2CCC(CO)(CCCc3ccccc3)CC2)s1	-7	x	20	0	-1%
C/C(=N\OCC(=O)OCC(=O)NC(=O)c1ccccc1)c1ccc2c(c1)OCO2	1	x	2	x	x
CCOC(=O)NC(=O)CSc1nc2ccc(C)cc2[nH]1	-116*	-24%	2	-2	0%
O=P(c1ccccc1)(c1ccccc1)N(c1ccccc1)c1ccccc1	-70*	-7%	52	5	8%
Cc1nc(CNS(=O)(=O)c2cccc(F)c2)cs1	7	-17%	-1	-4	6%
O=C(NCC1CCCO1)c1cncc(Br)c1 (stereo not drawn)	-145*	1%	-16	3	11%
OCC1(Cc2ccc(Cl)cc2)CCN(Cc2ccccc2F)CC1	u	-28%	11	0	-10%
COc1ccccc1C1CCN(Cc2ccc3ccccc3c2)CC1	-188*	u	-209*	9	5%
SMILES	KCNH2 3.1 inh	Menin-MLL TR inh	hERG WT inh	Menin-MLL FL inh	MLL CXXC-DNA inh
Cc1nc(NC(=O)CSc2nnc(C)n2CC2CCCO2)sc1C (stereo not drawn)	15	-5%	-188*	0	-1%
CC1CC(C)CN(CCCNC(=O)C2CCN(c3nnc(-n4cccc4)s3)CC2)C1 (stereo not drawn)	6	u	5	-2	-2%
CCCC[C@H](NC(=O)[C@H](CO)NC(=O)[C@H](Cc1ccc(O)cc1)NC(=O)[C@H](CO)NC(C)=O)C(=O)N[C@@H](CCC(=O)O)C(=O)N[C@@H](Cc1cnc[nH]1)C(=O)N[C@H](Cc1ccccc1)C(=O)N[C@@H](CCCNC(=N)N)C(=O)N[C@@H](Cc1c[nH]c2ccccc12)C(=O)NCC(=O)N[C@@H](CCCCN)C(=O)N1CCC[C@H]1C(=O)N[C@H](C(N)=O)C(C)C	x	1%	x	-1	x
COc1cc(C(C)=O)ccc1OCC(=O)NCC(c1ccc(F)cc1)N1CCOCC1 (stereo not drawn)	17	x	-2	x	x
Clc1cccc(Cl)c1Cn1nnc(N2CCCC2)n1	-1	x	-138*	3	-8%
O=C(N/N=C/c1cc(Br)ccc1O)C(=O)Nc1ccccc1OC(F)(F)C(F)F	8	u	-263*	u	u
CCC(Oc1ccccc1)C(=O)N1CCN(C(=O)C(CC)Oc2ccccc2)CC1 (stereo not drawn)	0	-16%	18	1	-2%
Cc1ccc(S(=O)(=O)N2CCCN(C(C)c3nc4ccccc4c(=O)[nH]3)CC2)cc1 (stereo not drawn)	-1	x	-280*	x	x
Clc1cccc(CNCCCSc2ncccn2)c1Cl	-94*	-16%	-9	3	-1%
Cc1ccc(Nc2nc(-c3c(C)nc4ccccn34)cs2)cc1	-78*	u	-24	2	-11%
CC1CC[C@@]2(OC1)O[C@H]1CC3[C@@H]4C[C@@H](O)[C@@]5(O)C[C@@H](O)[C@H](O)C[C@]5(C)[C@H]4CC[C@]3(C)[C@H]1[C@@H]2C (stereo partly drawn)	0	26%	-92*	-1	-14%
COc1ccc(C(c2c(O)nc[nH]c2=O)c2c(O)nc[nH]c2=O)cc1	24	x	1	3	13%
COc1cc(C(=O)OCC(=O)NC2CCCCCC2)ccc1OCC(C)C	5	x	-3	x	x
C#CCCCO/N=C1/C[C@@H](O)[C@@H](O)[C@@H]2[C@@H]3C(=O)N(CCC(=O)OCC)C(=O)[C@H]3CC[C@@H]12	x	-3%[11.7 µM]	x	0[11.7 µM]	x
CS(=O)(=O)N1CCN(c2ccnc3cc(Cl)ccc23)CC1	-17	-6%	-11	-3	1%
COc1cccc(OC)c1OCCN1CCN(C(c2ccccc2)c2ccccc2)CC1	-103*	u	u	-1	17%
COc1cccc(CN2CCN(C3CCN(c4cccc(C)c4C)CC3)CC2CCO)c1 (stereo not drawn)	-72*	-25%	-1	-8	11%
CCC(Oc1ccccc1)C(=O)N1CCC(C(N)=O)CC1 (stereo not drawn)	-2	5%	-109*	1	-12%
CN(CC(=O)NCc1ccccc1)Cc1cccc(F)c1	-5	-2%	-7	0	-2%
CCCNC(=O)c1ccc(N2CCC3(CC2)CC(c2cccc(Br)c2)=NO3)c(NC(=O)c2cccc(OC)c2)c1	-72*	x	-40	x	x
O=C(COc1ccc(S(=O)(=O)N2CCOCC2)cc1)NCCc1ccc(Cl)cc1	-34	x	3	x	x
Cc1cc(N)n(-c2ccc([N+](=O)[O-])cc2)n1	-2	-1%	2	1	-1%
COc1ccc(C(=O)N/N=C/c2ccc(OC)c(CN3CCN(c4ccc(F)cc4)CC3)c2)cc1	-110*	1%	-168*	1	23%
CCc1nn(C(C)C(=O)NCc2ccc(Cl)cc2)c(=O)c2cc3occc3n12 (stereo not drawn)	16	-1%	-3	1	4%
COC(=O)CSc1nnc(CNS(=O)(=O)c2ccc(C)cc2)n1C	4	-2%	-253*	8	-7%
COc1ccc(N(CC(=O)NCc2ccccc2)S(C)(=O)=O)cc1	2	1%	14	-1	5%
COc1cccc(C2Nc3ccccc3NC3=C2C(=O)CC(C)(C)C3)c1OC (stereo not drawn)	0	-1%	-5	-4	9%
CCN(CC)CCCN(C(=O)c1cccc(C)c1)c1nc(-c2ccc(OC)cc2)cs1	-73*	u	-81*	1	u

Screens (PubChem BioAssay)
